Compound activity: PubChem, National Center for Advancing Translational Sciences (NCATS)
A selection: hits, their analogues and other compounds. The true share with any hit is near 8.8%.
HT1080NT lethal: qHTS for induction of synthetic lethality in tumor cells producing 2HG: qHTS for the HT-1080-NT fibrosarcoma cell line; Potency, µM (top dose mostly 46.1 µM), hits mostly cytotoxic; 1.6% of 360,000 active; HT-1080-NT fibrosarcoma viability, CellTiter-Glo ATP luminescence, 48 h;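 note: NT is the 2HG producing partner of a matched IDH1 knockdown line; nearly all actives have a fitted effect of over 55% in size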
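Compounds were tested in concentration-response format on HT-1080-NT cells for 48 hours at 37 degrees C. Cell viability came from CellTiter-Glo luminescence; curves were classified by r2, response magnitude and activity.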
KB-3-1 cytotox: qHTS assay for MDR1-selective chemotherapeutics: Primary screen using the parental adenocarcinoma cell KB-3-1; Potency, µM (doses to about 46.1 µM), hits mostly cytotoxic; KB-3-1 viability, CellTiter-Glo ATP luminescence, 72 h; 1.4% of 400,000 active; note: nearly all actives have a fitted effect of over 60% in size
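Parental KB-3-1 viability, qHTS format: 72 h compound exposure, 37 °C; CellTiter-Glo; media-only wells and DMSO plates as controls; concentration-effect fits on corrected data.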
KB-V1 cytotox: qHTS assay for MDR1-selective chemotherapeutics: Primary screen using the drug-selected MDR subline cells KB-V1; KB-V1 MDR cells viability, CellTiter-Glo, 72 h; Potency, µM (top dose mostly 46.1 µM), hits mostly cytotoxic; 3.4% of 400,000 active; note: nearly all actives have a fitted effect of over 60% in size
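Cells of the MDR subline KB-V1 are plated, dosed with compound at multiple concentrations, and incubated 72 h at 37 degrees C; CellTiter-Glo is then added and luminescence read after 10 min.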
HT1080 IDH1KD tx: qHTS for induction of synthetic lethality in tumor cells producing 2HG: qHTS for the HT-1080-IDH1KD cell line; HT-1080 IDH1 knockdown viability, ATP luminescence, 48 h; Potency, µM (series often up to 46.1 µM), usual class: cytotoxic; 2% of 360,000 active; AID 686971, 2013
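Using the IDH1-knockdown HT-1080 line run in the same batch and compound series as the NT line, viability after 48 h at 37 °C was determined by CellTiter-Glo luminescence and expressed as % activity.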
IL1B secr inh: qHTS for Inhibitors of Inflammasome Signaling: IL-1-beta AlphaLISA Primary Screen; THP-1 LPS/ATP IL-1B secretion, AlphaLISA, 16 h; hits give low values; activity change, % at 57.5 µM; 4.7% of 360,000 active; AID 743279, 2014; in the data active = activity change below about -50%; inconclusive = mostly about -30% to -49%
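Secreted IL-1B measured by AlphaLISA bead assay after 16 h compound exposure of THP-1 cells; compounds (final up to 57.5 uM) added 1 h before LPS (250 ng/mL) and ATP (1.25 mM) stimulation; lower signal means less secretion.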
A number is an active result; n = inactive; u = inconclusive; x = no result shown. Unless noted, calls come from the whole dose curve; as a rule, active = well fitted curve in the direction sought with a large enough effect; inconclusive = small, poorly fitted or top-dose-only effect, or another doubt; inactive = no such curve, though single readings can be large; an effect the other way counts as inactive or inconclusive.

SMILES | HT1080NT lethal | KB-3-1 cytotox | KB-V1 cytotox | HT1080 IDH1KD tx | IL1B secr inh
Nc1ccccc1N=Cc1ccc(-c2cccc(Cl)c2)o1 | n | u | u | u | -82
O=C(CCc1ccncc1)N1CCCC(Nc2ccc(F)c(F)c2)C1 (stereo unspecified) | n | n | n | n | n
CC(C)c1ccc(C(O)P(=O)(OC2CCCCC2)OC2CCCCC2)cc1 (stereo unspecified) | u | u | u | u | -92
CC(NC(=O)C1CCN(Cc2ccccc2)CC1)c1cccc2ccccc12 (stereo unspecified) | u | n | n | u | n
CC(/C=N/N1CCN(c2ccccn2)CC1)=C\c1ccccc1 | n | n | 21µM | n | n
COc1cccc(Cn2cnc(-c3ccccc3OC)c2-c2cccnc2)c1 | u | n | n | n | n
O=C1CC(c2ccc(F)cc2)Cc2nc(NCC3CCCO3)ncc21 (stereo unspecified) | n | n | 21µM | n | n
COc1ccc(CCN2C(=O)C(Oc3ccccc3C)C2c2ccc3c(c2)OCO3)cc1 (stereo unspecified) | n | n | 10.3µM | n | u
COc1ccc(-c2cc(-c3cccs3)c(C#N)c(SCC(=O)NCc3ccco3)n2)cc1 | 2.9µM | u | u | 2.3µM | n
COc1ccc2oc(C(=O)NCc3ccccc3CN3CCCC3)c(C)c2c1 | n | n | n | n | n
Cc1ccc(C)c(C(O)c2ncc(-c3cccc(C(F)(F)F)c3)[nH]2)c1 (stereo unspecified) | n | n | n | u | -53.7
Cc1ccc2oc3c(c(=O)c2c1)C(c1ccc(O)cc1)N(c1nc(C)c(C)s1)C3=O (stereo unspecified) | x | n | n | x | x
CC(=O)c1ccc(NC(=S)N2CCN(c3ccccn3)CC2)cc1 | n | n | n | n | n
CC1CN(c2ccc([N+](=O)[O-])c(NCCOc3ccc(Cl)cc3)c2)CC(C)N1 (stereo unspecified) | u | n | n | u | n
COc1ccc([N+](=O)[O-])cc1NC(=O)C(C)N(C)Cc1cccc(OC)c1OC (stereo unspecified) | n | n | 8.2µM | n | n
COCCCn1c(SCC(=O)N2CCOCC2)nc2ccccc2c1=O | n | n | n | n | n
CC(C)CC(N)c1csc(Nc2ccccn2)n1 (stereo unspecified) | u | n | n | u | -50
CCCn1c(C(C)Nc2nc(-c3ccc(Cl)c([N+](=O)[O-])c3)cs2)nc2cc(Cl)c(N3CCCCC3)cc21 (stereo unspecified) | n | u | n | n | n
Cc1c(O)ccc2c1OC(C)(C)CC2 | n | x | x | n | x
O=C(COC(=O)c1cc(Cl)nc(Cl)c1)NCc1ccc2c(c1)OCO2 | n | n | n | n | n
O=C(Nc1ccc(F)cc1)C1C(c2ccccc2)C1(Cl)Cl (stereo unspecified) | n | n | n | n | n
O=C(NCCc1nc(-c2ccccc2)cs1)c1ccc(Br)cc1 | n | n | n | n | -77
COc1ccc(C(=O)c2ccc(N(C)C)cc2)c2ccccc12 | 1.6µM | 5.2µM | 2.1µM | 2.8µM | n
c1ccc(CNCCCn2cnc3c(OCc4ccccc4)ncnc32)cc1 | n | n | n | n | n
CC[C@]12c3[nH]c4cc(-c5ccco5)ccc4c3CCN1C(=O)[C@@H](CC(=O)NCc1ccco1)C[C@@H]2C(=O)N1CCN(C(=O)c2ccco2)CC1 | n | n | n | n | n
C=CCNC(=S)N1CCC(C(=O)c2ccc(Cl)cc2)CC1 | n | n | n | n | n
CCOc1ccc(OCC)c(NC(=O)CCn2c(=O)oc3ccccc32)c1 | n | n | 8.2µM | n | n
CCOc1ccc(NC(=O)c2cnn3c2NC(C)=C(C(=O)Nc2ccc(Cl)cc2)C3c2ccc(OC)c(OC)c2)cc1 (stereo unspecified) | x | n | n | x | x
CCC/C=C/c1ccc(CN2C(CC(C)C)C(=O)N(Cc3cn(Cc4ccco4)nn3)CCS2(=O)=O)cc1 (stereo unspecified) | u | u | u | u | -62
